HEK293 tox – kills HEK 293 cells; HEK 293 viability, ATP luminescence (CellTiter-Glo), 48-72 h; 94,000 tested, 6.6% active; Potency, µM (titrated, usually from 115 µM), hits mostly inhibitors; note: nearly all actives have a fitted effect of over 60% in size
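Cytotoxicity was scored by loss of ATP-coupled luminescence (CellTiter-Glo) in HEK 293 cells. Compound treatment ran 48 or 72 hr at 37 degree Celsius, 5% CO2, 95% humidity.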
3T3 cytotox – kills NIH 3T3 cells; Potency, µM (series often up to 96.7 µM), usual class: inhibitors; NIH 3T3 viability, CellTiter-Glo ATP luminescence, 48-72 h; 94,000 tested, 4.3% active; AID 1345082; note: nearly all actives have a fitted effect of over 55% in size
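First NIH 3T3 cells are plated at 400 cells/well; next compound is pinned in; then plates incubate 48 or 72 hr at 37 °C; finally CellTiter-Glo is added and luminescence read after 10 min.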
Luciferase inh – blocks purified firefly luciferase enzyme activity; P08659; purified P. pyralis luciferase, luminescence, biochemical; Potency, µM (titrated, usually from 115 µM), usual class: inhibitors; 76,000 tested, 2.5% active; AID 1347043; note: nearly all actives have a fitted effect of over 65% in size
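Luminescence read by CCD imaging after purified firefly luciferase (10nM final) was added to substrate buffer holding 10uM D-luciferin and 10uM ATP, pH 7.5, pre-dosed with compound.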
GPT2 inhibitor – GPT2 alanine aminotransferase inhibition. Potency, µM (highest dose often 57.7 µM), most hits filed as inhibitors. Recombinant GPT2, coupled pyruvate oxidase/HRP Amplex Red fluorescence. Q8TD30. 100,000 tested, 0.25% active; note: nearly all actives have a fitted effect of over 60% in size
Target sequence (Q8TD30 whole entry, looked up): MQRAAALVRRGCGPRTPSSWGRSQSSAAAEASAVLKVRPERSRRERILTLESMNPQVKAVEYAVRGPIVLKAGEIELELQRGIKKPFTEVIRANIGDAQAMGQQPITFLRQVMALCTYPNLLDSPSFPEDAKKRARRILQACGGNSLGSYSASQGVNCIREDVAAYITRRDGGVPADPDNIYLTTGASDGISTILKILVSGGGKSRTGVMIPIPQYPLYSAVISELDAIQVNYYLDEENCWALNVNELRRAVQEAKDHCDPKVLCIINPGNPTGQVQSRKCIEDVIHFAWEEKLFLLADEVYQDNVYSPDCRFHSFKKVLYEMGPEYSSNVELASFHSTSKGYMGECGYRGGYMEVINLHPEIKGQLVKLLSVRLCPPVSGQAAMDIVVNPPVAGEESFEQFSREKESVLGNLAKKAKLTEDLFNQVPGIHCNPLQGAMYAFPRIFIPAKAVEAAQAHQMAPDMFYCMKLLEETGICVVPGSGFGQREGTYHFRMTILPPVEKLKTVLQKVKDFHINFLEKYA
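Fluorescence read-out: pyruvate from GPT2 turnover coupled to pyruvate oxidase, HRP and Amplex Red (0.2mM ThPP, 0.2U/mL PO and HRP, 50uM Amplex final). Substrates 250uM a-KG, 2mM L-alanine; enzyme 10ng/uL; 30 min RT.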
hNpr1 antagonist – antagonists of human natriuretic peptide receptor Npr1; HEK293 hNpr1 GloSensor cGMP, ANP-stimulated luminescence; Potency, µM (titrated, usually from 46.3 µM), usual class: inhibitors; 76,000 tested, 1.6% active; calls by dose curve; note: nearly all actives have a fitted effect of over 60% in size
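HEK293 cells stably expressing human Npr1 and cGMP GloSensor pGS-40F, loaded 2 h with 2% GloSensor reagent, given compound 30 min at room temperature. Luminescence read before and 20 min after 0.1 nM hNppA.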
Hits are given with their value; i = inactive; ? = inconclusive; nt = no result given; ! = not active in a repeat. Sampled rows, rich in hits. Any-hit rate of the full collection: about 10%. Unless noted, calls come from the whole dose curve; as a rule, active = well fitted curve in the direction sought with a large enough effect; inconclusive = small, poorly fitted or top-dose-only effect, or another doubt; inactive = no such curve, though single readings can be large; an effect the other way counts as inactive or inconclusive.

SMILES	HEK293 tox	3T3 cytotox	Luciferase inh	GPT2 inhibitor	hNpr1 antagonist
Cc1cc(C)c(S(=O)(=O)N2CCCC(Cn3cc(CO)nn3)C2)c(C)c1 (stereo not given)	i	i	i	i	i
CC1CCN(c2ccc(-c3cccc(NC(=O)NC(C)C)c3)nn2)CC1	?	i	0.251µM	i	2.24µM
O=C(NCCc1ccccc1)c1cc(-c2ccsc2)c2nncn2n1	40µM	?	nt	i	nt
CN1C(=O)[C@@H]2C[C@@H](CN2Cc2ccc3ccccc3n2)Oc2ccccc21	?	79.4µM	i	i	i
CC(C(=O)NCc1ccccc1)C1CCOCC1 (stereo not given)	i	i	i	i	i
Cn1cc(C(O)c2nc(Nc3ccc(OC(F)(F)F)cc3)n[nH]2)cn1 (stereo not given)	112µM	?	i	i	i
CNC(=O)c1nc2cccnc2n(C2CC2)c1=O	i	i	nt	i	nt
O=C1CN(S(=O)(=O)c2ccc(F)cc2)CC(O)CN1CCCc1ccccc1 (stereo not given)	?	i	nt	nt	nt
CCc1ccc(CN2CCCC23Cc2ccccc2CNC3=O)cc1 (stereo not given)	89.1µM	?	nt	i	nt
O=C(NCc1cccnc1)C1CCCN(Cc2cccc(-c3ccc(F)cc3F)c2)C1 (stereo not given)	?	?	nt	i	nt
NC(=O)Cc1c[nH]c2ncc(-c3cccc(O)c3)cc12	i	?	?	i	i
Cc1cccc(Cl)c1NC(=O)CN1C(=O)NC(c2ccc(Cl)cc2)C2=C1COC2=O (stereo not given)	31.6µM	?	i	i	i
CCN1c2cc(C(=O)Nc3ccc(Cl)cc3)ccc2C(=O)N2CCCC21 (stereo not given)	i	i	i	i	i
O=C(NCCc1ccncc1)c1coc(COc2ccc(F)cc2Cl)n1	32µM	?	i	i	i
Cc1cccc(-c2nc(Cn3c(-c4ccccc4)nc(C)c(CCO)c3=O)c(C)o2)c1	79µM	?	i	i	i
Fc1ccc(-c2cnc3n[nH]c(-c4ccccc4)c3n2)cc1	?	28µM	i	i	i
CC1(C)[C@H](Cc2cc(COc3ccccc3)on2)C[C@@H]1NC(=O)Nc1ccccc1	?	?	i	i	i
COc1ccc(CN2CC3(CCN(S(=O)(=O)c4ccc(F)cc4)CC3)C2=O)cc1	89µM	i	i	i	i
CCN1C(=O)C2CC3(CCN(C(=O)c4ccc(Cn5nc(C)cc5C)o4)CC3)CN2C1=O (stereo not given)	i	i	nt	i	nt
Cc1ccc(CN2Cc3[nH]cnc3C[C@H]2c2nc(-c3ccc4ccccc4c3)no2)cc1	63µM	45µM	63µM	i	i
O=C(C1CCCN(S(=O)(=O)N2CCCC2)C1)N1CCC(Cc2nncn2-c2ccccc2)CC1 (stereo not given)	i	i	nt	?	nt
CCCN1Cc2ccccc2NC(=O)C12CCNC2 (stereo not given)	i	i	nt	i	nt
Cn1cccc1CN1CCC2(CC1)C(=NC1CCCCC1)NC(=O)N2c1cc(F)cc(F)c1	i	i	nt	i	nt
O=C1CO[C@H]2CN(Cc3c[nH]c4ccccc34)C[C@H]2N1Cc1ccc(F)cc1	?	?	?	i	i
O=C(C1CC1)N1CCC2(CC1)CC(Cc1nc(-c3ccncc3)no1)CCO2 (stereo not given)	45µM	?	i	i	?
SMILES	HEK293 tox	3T3 cytotox	Luciferase inh	GPT2 inhibitor	hNpr1 antagonist
CC1(C)[C@H](Cc2cc(CCO)on2)C[C@@H]1NCc1cccnc1	i	i	i	i	i
CCN1c2cc(C(=O)Nc3ccc(F)cc3)ccc2C(=O)N2CCCCC21 (stereo not given)	?	?	i	i	i
Cn1ncc2c(C(=O)NC3CC3)cc(-c3cccnc3)nc21	63µM!	40µM!	nt	i	nt
CCOC(=O)C1CCCN(C(=O)C2CCc3nnc(C4CC4)n32)C1 (stereo not given)	?	25µM	nt	i	nt
O=C(NC1CCN(c2cc(N3CCOCC3)cnn2)C1)C1CCCC1 (stereo not given)	i	i	nt	i	nt
O=C(NCc1ccccc1F)C1CCN(c2ccnc3ccnn23)CC1	15.8µM	?	nt	i	nt

Source: PubChem BioAssay (National Center for Advancing Translational Sciences (NCATS))
